From PubChem BioAssay come the findings set out here.

Each structure is given as a SMILES string. Several values for one entry are separate records, joined by “and”; a condition that tells them apart may be missing. Equal entries are not always repeated. Activity calls are given as the source filed them.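 The calls were made as follows, unless noted: active = inhibition at or above 50% relative to wild type and mutant plate controls; inactive = inhibition below 50%.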

Assay [1] can be described thus: inhibitors of TNFa-induced NFkB p65 translocation, primary screen, imaging, HUVEC, MLSMR starter and 10KST1 sets (AID 438;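 active = inhibition above 20% together with a positive visual image hit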;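 also: compound added about 3h40 before a 20 min TNFalpha stimulation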;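 as to inhibition: signal is the nuclear over cytoplasmic p65 intensity ratio per well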). To be noted: HUVEC TNFa-induced p65 nuclear translocation; cell count: measured here: nuclei count (cytotoxicity indicator), at 2.08 µM; inhibition: at 2 µM, stronger effect = higher value, 0% TNFa-plus-vehicle, 100% no-TNFa wells.
The nature of assay [2]: reduction of polyQ htt aggregates in cells – imaging, exon1htt(103Q)mCFP cells, high-content imaging, primary screen (AID 483;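 active = visual image review flags a hit and inhibition of aggregation exceeds 20%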;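 also: compound exposure lasted 3 days before fixation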;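 as to nuclei count: percent of the per-plate median nuclei count of sample wells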). Particulars: exon1htt(103Q)mCFP cell line, aggregate imaging, at 2 µM; inhibition of aggregation: stronger effect = higher value; nuclei count: measured here: cell count, toxicity.
Assay [3] can be described thus: endothelial E-selectin expression blockers – imaging, HUVEC, immunofluorescence, MLSMR starter and 10KST1 sets, primary screen (AID 487;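 active = visually confirmed hit in the image check and inhibition above 20%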;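 as to inhibition: signal is fraction of cell area covered by stained E-selectin grains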;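 as to nuclei count: 100% = median nuclei count of all wells on the same plate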). Particulars: HUVEC TNFalpha-induced E-selectin immunofluorescence imaging, at 2 µM; inhibition: stronger effect = higher value; nuclei count: measured here: cell number, toxicity.
Assay [4] is described as follows: Primary imaging screen for DUSP6 inhibitors that restore phospho-Erk in transfected HeLa cells, chemical complementation (AID 609;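 active = compounds giving at least 50% inhibition in the cell-based MKP-3 phosphatase rescue imaging test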;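 as to inhibition: phospho-Erk level distribution per well compared with pooled transfected vehicle control wells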). To be noted: HeLa MKP-3 transfected, phospho-Erk imaging KS statistic, at 10 µM, cells stimulated with TPA for 15 min.
Assay [5] concerns the target Dual specificity protein phosphatase 6 (Homo sapiens) (UniProt Q16828). The assay is described as above. Particulars: HeLa MKP-3 transfected, phospho-Erk imaging KS statistic; at 10 µM; stronger effect = higher value; cells stimulated with TPA for 15 min.
For assay [6], the target named is Voltage-gated potassium channel subunit beta-2 (Rattus norvegicus) (UniProt P62483). Kind of assay: inhibitors of rat Kvbeta2 reductase activity – biochemical, NADPH fluorescence, primary screen (AID 622;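 active = fluorescence slope higher than the sample average by over 3 SD, cut at about -0.22 in these data, passing the limit was not always enough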;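 also: slope of raw intensity against log time taken from 70 to 1610 s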). To be noted: recombinant KvBeta, 4-cyanobenzaldehyde reduction, at 10 µM, stronger effect = higher value.
Chain of Voltage-gated potassium channel subunit beta-2 (Rattus norvegicus) (P62483 whole entry, looked up): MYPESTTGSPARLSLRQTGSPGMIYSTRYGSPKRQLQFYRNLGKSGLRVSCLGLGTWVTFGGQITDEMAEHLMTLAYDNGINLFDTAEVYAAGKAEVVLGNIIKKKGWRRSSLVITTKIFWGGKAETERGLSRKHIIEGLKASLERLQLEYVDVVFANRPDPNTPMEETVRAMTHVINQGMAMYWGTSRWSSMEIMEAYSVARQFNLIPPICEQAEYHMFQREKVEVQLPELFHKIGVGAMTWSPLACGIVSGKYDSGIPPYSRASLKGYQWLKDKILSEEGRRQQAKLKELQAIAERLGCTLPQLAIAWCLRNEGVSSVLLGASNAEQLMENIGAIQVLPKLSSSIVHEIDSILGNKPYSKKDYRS
The target is the same in assay [7]. As to the kind of experiment: enhancers of rat Kvbeta2 NADPH turnover – biochemical, NADPH fluorescence, primary screen (AID 623;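 active = NADPH fluorescence slope more negative than the mean of all samples by about 3 SD, 99.7% confidence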;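 also: fluorescence intensity change per second fitted from 20 to 320 s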). To be noted: Recombinant KvBeta, NADPH fluorescence decrease slope, 10 min; at 10 µM; stronger effect = lower value.
Assay [8] deals with Alpha-2C adrenergic receptor (Homo sapiens) (UniProt P18825). Kind of assay: compounds altering alpha2C-coupled GIRK flux – cell-based, HEK293 alpha2C/GIRK1/2, thallium flux, primary screen (AID 624;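 active = fluorescence slope after compound addition differing from the mean of all screened samples at 99.7% confidence, in either direction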;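 also: slope of fluorescence ratio to pre-addition baseline per second over 15 to 24 s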). Particulars: thallium flux BTC fluorescence, at 10 µM, actives lie on both sides.
Chain of Alpha-2C adrenergic receptor (Homo sapiens) (P18825 whole entry, looked up): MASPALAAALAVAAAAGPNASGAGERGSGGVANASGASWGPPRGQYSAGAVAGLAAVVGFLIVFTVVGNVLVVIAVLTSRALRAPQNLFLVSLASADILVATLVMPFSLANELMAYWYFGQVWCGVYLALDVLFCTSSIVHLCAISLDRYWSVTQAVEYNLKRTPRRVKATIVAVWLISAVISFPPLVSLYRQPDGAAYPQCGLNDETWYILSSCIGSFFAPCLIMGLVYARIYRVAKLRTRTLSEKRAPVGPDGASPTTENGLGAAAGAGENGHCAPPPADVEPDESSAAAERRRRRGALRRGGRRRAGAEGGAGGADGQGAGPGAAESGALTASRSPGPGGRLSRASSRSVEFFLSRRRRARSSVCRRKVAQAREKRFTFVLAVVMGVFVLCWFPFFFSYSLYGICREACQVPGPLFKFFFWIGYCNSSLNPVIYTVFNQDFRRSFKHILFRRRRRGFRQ
Assay [9] is described as follows: inhibitors of larval lipid processing in zebrafish, primary screen, whole organism, PED6 fluorescence, gall bladder and intestine (AID 686;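 active = a full or partial loss of lipid-probe fluorescence in the fish gall bladder, intestine or both, judged by eye; inactive = no fluorescence loss, or compound toxic to the fish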;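 also: larvae 5 to 7 days old with five fish per well; signal comes from phospholipase A2 cleavage of quenched PED6 carried via bile; overnight exposure to compound and PED6 before scoring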). Particulars: Zebrafish larvae PED6 lipid processing, fluorescence scoring; screened at 20 µM (by protocol).
Assay [10] is described as follows: loss of swimming-algae plug formation – whole organism, Chlamydomonas reinhardtii, WT vs cilia-less mutant, absorbance, 96-well, primary screen (AID 463189).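 Also: 0% = wild type cc124 cells in DMSO and 100% = ciliumless bld1 mutant cells.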 Particulars: Chlamydomonas reinhardtii gravitaxis, OD600 absorbance, 2 days; at 10 µM; stronger effect = higher value.
A short description of assay [11]: blockers of RIG-like receptor reporter activation – cell-based, Sendai virus stimulus, luciferase, 10K MLSCN set, TLR/RLR signaling modifier project, primary screen (AID 602276;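 active = inhibition at or above 50% at 10 µM; inactive = inhibition below 50%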;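 also: firefly luciferase from ISG56 promoter only with Renilla not read in this screen; 0% = Sendai virus plus DMSO and 100% = medium plus DMSO without virus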). Particulars: HEK293 RL24 IRF3 luciferase reporter, at 10 µM, stronger effect = higher value.
Assay [12] can be described thus: TLR3 IRF3 reporter activation blockers – cell-based, poly I:C stimulus, luciferase, 10K MLSCN set, primary screen (AID 602277;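 active = inhibition of the reporter signal at or above 50%; inactive = inhibition below 50%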). Particulars: HEK293-TLR3 RL24 IRF3 luciferase reporter, at 10 µM, stronger effect = higher value. A general note: Reporter assays use an easily measured gene product as a stand-in for the process of interest.
Setting [13] is: measured here: cell density z-score.
Where [14] appears, read: measured here: nuclear c-Myc green intensity z-score.
Where [15] appears, read: measured here: nuclear pErk red intensity z-score, stronger effect = higher value.

Chain of Dual specificity protein phosphatase 6 (Homo sapiens) (Q16828 whole entry, looked up): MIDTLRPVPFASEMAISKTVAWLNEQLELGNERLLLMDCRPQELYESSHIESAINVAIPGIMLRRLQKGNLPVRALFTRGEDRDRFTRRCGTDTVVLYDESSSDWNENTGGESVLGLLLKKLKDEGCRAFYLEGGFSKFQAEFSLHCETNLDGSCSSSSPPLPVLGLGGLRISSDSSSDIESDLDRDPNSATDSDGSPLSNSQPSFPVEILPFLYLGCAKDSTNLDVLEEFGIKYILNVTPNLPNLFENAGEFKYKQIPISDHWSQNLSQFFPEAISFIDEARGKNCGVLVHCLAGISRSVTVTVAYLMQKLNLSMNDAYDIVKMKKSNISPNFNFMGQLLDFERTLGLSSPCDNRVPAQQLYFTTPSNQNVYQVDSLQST

The term inhibition denotes the relative decrease from the control value, in per cent. Consider `C=CCSc1nnc2n(-c3ccccc3OC)c(=O)c3c4c(sc3n12)CCC4`, for which, in [1], the cell count worked out at 578. For the same compound, the inhibition in [1] is -5.9% (inactive); in assay [3], -27% (inactive); in assay [5], 7.73% (inactive); in assay [10], 43.3% (inactive); in [11] it was 1.81% (inactive); in assay [12] it was 0.316% (inactive). Besides, the inhibition of aggregation in assay [2] was 15.1% (inactive). For the same compound, the figures for the nuclei count in [2] and in assay [3] were 59.7% and 126%, respectively. The z-score was 0.876 in [4] (setting [13]), -0.888 in [4] (setting [14]) and -0.633 in [4] (setting [15]). Further, in assay [6], the fluorescence slope is -0.339 (inactive). In assay [7], the NADPH fluorescence slope is -1.1e-06 (inactive). Further, the slope in [8] was 0.00538 (inactive). Also, the call in assay [9] was inactive.
Consider `NS(=O)(=O)c1cc2c(cc1Cl)NC(C1C[C@H]3C=C[C@@H]1C3)NS2(=O)=O` (stereo not given in full), for which the cell count in [1] was 536. For the same compound, the inhibition in assay [1] was -8.9% (inactive); in assay [3], 6.1% (inactive); in assay [5], -6.41% (inactive); in [10], 20.5% (inactive); in assay [11], -6.01% (inactive); in [12] it was -8.05% (inactive). Further, the inhibition of aggregation in assay [2] was -11.7% (inactive). Also, the nuclei count is 102% in assay [2] and 120% in [3]. The z-score in assay [4] (setting [13]) came to 0.229; in assay [4] (setting [14]), 0.164; in assay [4] (setting [15]), 0.0197. The fluorescence slope in assay [6] was -0.525 (inactive). In addition, the NADPH fluorescence slope in assay [7] was -1.3e-05 (inactive). Moreover, the slope in assay [8] was 0.00377 (inactive). Further, the result in assay [9] was inactive.
Regarding `CC(=O)[C@H]1CC[C@H]2[C@@H]3CCC4=CC(=O)CC[C@]4(C)[C@H]3[C@H](O)C[C@]12C`, the cell count in assay [1] was 603. Besides, the inhibition was -11.5% (inactive) in assay [1]; -156% (inactive) in assay [3]; 7.39% (inactive) in [5]; -5.96% (inactive) in [10]; -13.1% (inactive) in assay [11]; -16.3% (inactive) in [12]. For the same compound, the inhibition of aggregation in assay [2] was 8.3% (inactive). Moreover, the figures for the nuclei count in assay [2] and in assay [3] were 112% and 135%, respectively. In addition, the z-score was 1.17 in [4] (setting [13]), 0.758 in assay [4] (setting [14]) and -0.978 in assay [4] (setting [15]). Also, in assay [6], the fluorescence slope was -0.485 (inactive). Also, the NADPH fluorescence slope in assay [7] is 4.5e-06 (inactive). Also, the slope in assay [8] was 0.00386 (inactive). Moreover, in assay [9], the result was inactive.
For `N#CC(C(=O)Nc1ccc(Cl)c(Cl)c1)=C1Nc2ccccc2N1`, the cell count in assay [1] is 445. Further, the inhibition in assay [1] is -0.2% (inactive); in [3], -124% (inactive); in assay [5], -1.75% (inactive); in assay [10], -6.51% (inactive); in assay [11], 12.6% (inactive); in assay [12] it was 15.9% (inactive). Also, the inhibition of aggregation in assay [2] is 13.2% (inactive). For the same compound, the nuclei count in assay [2] came to 98.9%; in assay [3], 136%. Also, the figures for the z-score in assay [4] (setting [13]), in [4] (setting [14]) and in assay [4] (setting [15]) were 0.726, 1.14 and 0.693, respectively. The fluorescence slope in [6] is -0.351 (inactive). For the same compound, in assay [7], the NADPH fluorescence slope was -8.3e-07 (inactive). The slope in [8] is 0.00591 (inactive). Further, the compound was called inactive in [9].
As to `C/C=C(/C(=C/C)c1ccc(O)cc1)c1ccc(O)cc1`, the cell count in assay [1] was 603. In addition, the inhibition in assay [1] was -14.5% (inactive); in assay [3], -76% (inactive); in [5], 13.3% (inactive); in assay [10], 25.6% (inactive); in [11], 8.63% (inactive); in [12], 33.1% (inactive). In addition, in assay [2], the inhibition of aggregation is 10.1% (inactive). Besides, the nuclei count in assay [2] came to 112%; in [3], 132%. In addition, the z-score in assay [4] (setting [13]) was -0.991; in assay [4] (setting [14]) it was -0.543; in assay [4] (setting [15]) it was 0.777. Further, the fluorescence slope in assay [6] was -0.459 (inactive). Moreover, in assay [7], the NADPH fluorescence slope was -5.4e-05 (inactive). In assay [8], the slope is 0.00464 (inactive). The compound was classed as inactive in [9].
Regarding `COc1ccc2cnn(-c3ccccc3C)c(=O)c2c1OC`, in [1], the cell count came to 613. Besides, the inhibition in assay [1] was -6.2% (inactive); in assay [3], -124% (inactive); in assay [5], -6.48% (inactive); in assay [10], 9.21% (inactive); in assay [11], 9.25% (inactive); in [12], 5.14% (inactive). In assay [2], the inhibition of aggregation is 1.9% (inactive). The values for the nuclei count in [2] and in assay [3] were 116% and 157%, respectively. Also, the z-score came to 0.481 in assay [4] (setting [13]), 0.125 in assay [4] (setting [14]) and 1.16 in assay [4] (setting [15]). Moreover, in assay [6], the fluorescence slope is -0.372 (inactive). Further, in [7], the NADPH fluorescence slope is -3.7e-05 (inactive). In addition, in [8], the slope was 0.00535 (inactive). Moreover, the compound was called inactive in assay [9].
With `CNC[C@H](O)c1cccc(O)c1`, the cell count in [1] was determined as 561. For the same compound, the inhibition is 0.6% (inactive) in assay [1]; -73.1% (inactive) in assay [3]; 14.6% (inactive) in [5]; -10.5% (inactive) and 0.836% (inactive) in [10]; 11.5% (inactive) in assay [11]; 41.6% (inactive) in assay [12]. The inhibition of aggregation in assay [2] was 1.2% (inactive). Moreover, the nuclei count was determined as 89.3% in [2] and 117% in assay [3]. The figures for the z-score in [4] (setting [13]), in assay [4] (setting [14]) and in assay [4] (setting [15]) were 0.304, 0.128 and -0.803, respectively. Further, the fluorescence slope in [6] was -0.468 (inactive). Also, in [7], the NADPH fluorescence slope is -5e-05 (inactive). Moreover, the slope in [8] was 0.00773 (inactive). Further, in assay [9], the call was inactive.
On to `Cn1c2c(c(=O)n(C)c1=O)C(NC(=O)C(C)(C)C)(C(F)(F)F)C(=O)N2` (stereo not given), for which the cell count in assay [1] was found to be 538. Moreover, the inhibition was -3.9% (inactive) in [1]; -105% (inactive) in assay [3]; 5.26% (inactive) in assay [5]; 17.2% (inactive) in assay [10]; 14.7% (inactive) in [11]; 16.6% (inactive) in assay [12]. Also, the inhibition of aggregation in assay [2] is 0.9% (inactive). The nuclei count in [2] is 103%; in [3] it was 131%. In addition, the z-score in [4] (setting [13]) was -0.683; in assay [4] (setting [14]), -0.488; in [4] (setting [15]), -0.945. The fluorescence slope in assay [6] was -0.51 (inactive). Further, in [7], the NADPH fluorescence slope was -6.1e-05 (inactive). Further, in [8], the slope is 0.00635 (inactive). Further, the outcome in assay [9] was inactive.
Turning to `CCCC(=O)O[C@]1(C(=O)CCl)[C@@H](C)C[C@H]2[C@@H]3CCC4=CC(=O)C=C[C@]4(C)[C@@]3(F)C(=O)C[C@@]21C`, the cell count in assay [1] was 614. The inhibition in [1] was -3.2% (inactive); in [3], -61.7% (inactive); in assay [5], 19.2% (inactive); in [10], 47.7% (inactive); in assay [11] it was -12.4% (inactive); in assay [12], -5.01% (inactive). In assay [2], the inhibition of aggregation is -2.9% (inactive). Further, the results for the nuclei count in assay [2] and in assay [3] were 63.4% and 120%, respectively. Besides, the z-score in [4] (setting [13]) was 0.0825; in assay [4] (setting [14]), 0.587; in assay [4] (setting [15]), -0.866. Also, the fluorescence slope in assay [6] is -0.535 (inactive). Besides, the NADPH fluorescence slope in [7] is -7e-05 (inactive). Moreover, the slope in [8] was 0.00401 (inactive). Besides, in [9], the result was inactive.
`COc1ccc(Cl)cc1C(=O)NCCc1ccc(S(=O)(=O)NC(=O)NC2CCCCC2)cc1`: the cell count in assay [1] stood at 517. The inhibition in [1] was -3.1% (inactive); in assay [3], 48.6% (inactive); in [5], 5.79% (inactive); in assay [10] it was 3.54% (inactive) and -10.9% (inactive); in [11] it was 19.2% (inactive); in [12] it was 42.8% (inactive). The inhibition of aggregation in [2] is -17.2% (inactive). The nuclei count in [2] was found to be 105%; in assay [3], 80.7%. For the same compound, the values for the z-score in [4] (setting [13]), in assay [4] (setting [14]) and in assay [4] (setting [15]) were 0.545, -1.59 and -0.882, respectively. Further, in assay [6], the fluorescence slope is -0.462 (inactive). Besides, the NADPH fluorescence slope in assay [7] is -5.3e-05 (inactive). The slope in [8] was 0.00532 (inactive). The call in assay [9] was inactive.
